“And” between values parts separate entries of the source, which are not always exact repeats. Identical values can stand only once. Results filed as inconclusive are left out. The source made the active and inactive calls. How the calls were made is not given here.
Test: dose response, DH231 delta cqsS, luminescence, dry powder (AID 651808)
Settings: V. cholerae DH231 delta cqsS, luxCDABE luminescence, 6 h; at 80 µM; test 2; stronger effect = higher value

Row | Structure (SMILES) | max activity (light induction)
1 | O=C(Cc1ccccc1Cl)NC1CCCC1 | -18.1% (inactive)
2 | O=C(Cc1ccc(-c2ccccc2)cc1)NC1CCOCC1 | -9.06% (inactive)
3 | CC(C)NC(=O)Cc1ccc(-c2ccccc2)cc1 | -26.8% (inactive)
4 | CCCn1nnnc1NCc1ccccc1Cl | -58.8% (inactive)
5 | O=C(Cc1ccc(-c2ccccc2)cc1)NC1CCC1 | -12.2% (inactive)
6 | CCCn1nnnc1NCc1ccc(N2CCCC2)cc1 | -55.4% (inactive)
7 | Cn1nnnc1NCc1ccc(N2CCCC2)cc1 | -32.9% (inactive)
8 | O=C(Cc1ccccc1OC(F)(F)F)NC1CCCC1 | -14.6% (inactive)
9 | O=C(Cc1cccc(F)c1)NC1CCCC1 | -4.2% (inactive)
10 | CCn1nnnc1NCc1ccc(N2CCCC2)cc1 | -52.6% (inactive)
11 | O=C(NCc1ccc(-c2ccccc2)cc1)C1CCCC1 | -17% (inactive)
12 | O=C(Cc1ccccc1F)NC1CCCC1 | 0.357% (inactive)
13 | O=C(Cc1ccccc1C(F)(F)F)NC1CCCC1 | -7.17% (inactive)
14 | CCCn1nnnc1NCc1ccc(C(C)C)cc1 | -51.3% (inactive)
15 | CCC(C)NC(=O)Cc1ccc(-c2ccccc2)cc1 (centres undefined) | -31.1% (inactive)
16 | O=C(Cc1ccc(-c2ccccc2)cc1)NC1CCCC1 | -13.9% (inactive) and -5.11% (inactive)
17 | CC(C)c1ccc(CNc2nnnn2C)cc1 | -24.7% (inactive)
18 | CS(=O)(=O)c1ccc(CC(=O)NC2CCCC2)cc1 | -47.4% (inactive)
19 | O=C(Cc1ccc(-c2ccccc2)cc1)NC1CCCCC1 | -14.6% (inactive)
20 | CCn1nnnc1NCc1ccc(C(C)C)cc1 | -41.8% (inactive) and -46.4% (inactive)
21 | O=C(Cc1cccc(OC(F)(F)F)c1)NC1CCCC1 | -5.92% (inactive)
22 | CCC(CC)NC(=O)Cc1ccc(-c2ccccc2)cc1 | -17.5% (inactive)
23 | COc1ccc(CC(=O)NC2CCCC2)cc1 | -4.11% (inactive)

Same assay, conditions: V. cholerae DH231 delta cqsS, luxCDABE luminescence, 6 h; measured here: test 1 replicate run; at 80 µM; test 1; stronger effect = higher value

Row | Structure (SMILES) | max activity (light induction)
24 | CCCn1nnnc1NCc1ccc(N2CCCC2)cc1 | -46.1%
25 | Cn1nnnc1NCc1ccc(N2CCCC2)cc1 | -32.2%
26 | CCn1nnnc1NCc1ccc(N2CCCC2)cc1 | -42.4%
27 | CCCn1nnnc1NCc1ccc(C(C)C)cc1 | -24.4%
28 | CCn1nnc(NCc2ccc(C)cc2)n1 | -23%
29 | CCn1nnnc1NCc1ccc(C(C)C)cc1 | -24.1% and -23.5%

Reference: PubChem BioAssay AID651808 (Broad Institute, 2012)
